About 79,000 compounds went through this panel and 15% of them were active in at least one assay; those are over-represented in the sample as a whole. Active and inactive are the calls of the source. No stated cut-off is given here; in the data, active means growth inhibition above about 70%; inactive means the rest.

A short description of the first test: NCI Yeast Anticancer Drug Screen. Data for the rad14 strain (AID 159).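 Further: 0% = growth of vehicle-treated control cultures.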 The following applies: S. cerevisiae rad14 strain growth inhibition; at 1.2 µM; hits give high values. In a few lines:
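Inhibition of growth is reported for a repair-deficient yeast mutant following compound treatment, calculated relative to cultures that received vehicle.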
`CN(C)CC(CN(C)C)C(=O)/C=C/c1ccc(Cl)cc1Cl`: the growth inhibition was -2% (inactive).
Same read-out and setting: to `c1ccc2c(c1)ccn2CCc1c[nH]c2ccccc12` belongs -16% (inactive); to `Cc1ccccc1NC(=O)c1c(C)oc2c1C(=O)c1ccccc1C2=O`, -45% (inactive); to `CC(C)OC(=O)NNc1c(Cl)cc(Cl)cc1Cl`, -4% (inactive).
The same measure, in the same setting: the result for `COc1ccc2c(c1)CCCC(Br)C2=O` (stereo unspecified) reads 3% (inactive); that for `CCC(OC(C)=O)C1CC(C(C)C)CCC1C` (stereo unspecified), 0% (inactive).
On the same count and under the same terms, the result for `c1ccc(-c2cc(C3CO3)c3ccccc3n2)cc1` (stereo unspecified) reads -4% (inactive); that for `COc1ccc(/C=C2\SC(=S)N(/C=C3\C(=O)N(c4ccccc4)N=C3C)C2=O)cc1OC`, 3% (inactive).
With `CC1=CC(=C(c2ccc(N)c(C)c2)c2ccc(N)c(C)c2)C=CC1=N`, the growth inhibition was 0% (inactive).
The same measure, in the same setting: to `CC1C(c2ccccc2)SC(=N)N1C` (stereo unspecified) belongs 1% (inactive).
`C=CC(C)(C)N1C(=O)C(C(C)=O)=C(O)C1Cc1c[nH]c2ccccc12` (stereo unspecified): the growth inhibition was -3% (inactive).
Same read-out and setting: to `O=C1c2cccc3cccc(c23)C(=O)N1CCNCCN1C(=O)c2cccc3cccc(c23)C1=O` belongs 0% (inactive); to `COC(=O)C(Cc1c[nH]c2ccccc12)N1CN(C)c2ccccc2C1=O` (stereo unspecified), 6% (inactive); to `O=C(/N=N/C(=O)Oc1ccccc1)Oc1ccccc1`, -26% (inactive).
Still for that read-out and setting: the result for `COc1cc([C@@H]2c3cc4c(cc3[C@@H](NC(=O)NO)[C@H]3COC(=O)[C@H]23)OCO4)cc(OC)c1O` reads -4% (inactive).
As for `CC1(C)CC(=O)C(/C=N/c2nc(-c3ccc(Br)cc3)cs2)=C(O)C1`, the growth inhibition is 6% (inactive).
On the same count and under the same terms, to `CCOC(=O)/C(=C/c1cccc(Cl)c1)N(CC)CC` belongs -12% (inactive); to `O=S(=O)(NC1CCCC(c2ccccc2)C1)c1ccccc1` (stereo unspecified), 1% (inactive).
The same measure, in the same setting: the result for `COc1ccc2nc3cccc([N+](=O)[O-])c3c(NCCCCCC(=O)O)c2c1` reads 96% (active); that for `CCO/C=C1\SC(=S)N(c2ccc(OCC)cc2)C1=O`, -42% (inactive); that for `COC(=O)c1ccccc1N=NNc1cccc(SC)c1`, -11% (inactive).
On the same count and under the same terms, to `CC1=NN(C(=O)c2ccccc2O)C(=O)/C1=C/c1ccco1` belongs -1% (inactive); to `COc1ccccc1NC(=O)c1ccc(Cl)cc1`, 0% (inactive); to `CC(C)=CCC/C(C)=C/CN1C(=O)C=CC1=O`, 14% (inactive).
For the compound `O=C1CSC(c2ccccc2)N1c1ccc(-c2ccc(-n3c(-c4ccccc4)nc4ccccc4c3=O)cc2)cc1` (stereo unspecified), the growth inhibition was 1% (inactive).
For the compound `N#CC1OB(O)c2ccccc21` (stereo unspecified), the growth inhibition is -3% (inactive).
Same read-out and setting: to `Brc1ccc(B2Nc3ccccc3N2)cc1` belongs 13% (inactive); to `CCOP(=O)(OCC)/C(C#N)=C/c1cccc(Oc2ccccc2)c1`, -40% (inactive).

Still in this test, the particulars now being: S. cerevisiae rad14 strain growth inhibition; at 3.7 µM; hits give high values.
For the compound `CN(C)CC(CN(C)C)C(=O)/C=C/c1ccc(Cl)cc1Cl`, the growth inhibition is -2% (inactive).
Same read-out and setting: to `c1ccc2c(c1)ccn2CCc1c[nH]c2ccccc12` belongs -29% (inactive); to `Cc1ccccc1NC(=O)c1c(C)oc2c1C(=O)c1ccccc1C2=O`, -28% (inactive).
The same measure, in the same setting: the result for `CC(C)OC(=O)NNc1c(Cl)cc(Cl)cc1Cl` reads -2% (inactive).
The same measure, in the same setting: the result for `COc1ccc2c(c1)CCCC(Br)C2=O` (stereo unspecified) reads 2% (inactive); that for `CCC(OC(C)=O)C1CC(C(C)C)CCC1C` (stereo unspecified), 0% (inactive); that for `c1ccc(-c2cc(C3CO3)c3ccccc3n2)cc1` (stereo unspecified), -4% (inactive).
As to `COc1ccc(/C=C2\SC(=S)N(/C=C3\C(=O)N(c4ccccc4)N=C3C)C2=O)cc1OC`, the growth inhibition was 4% (inactive).
The same measure, in the same setting: to `CC1=CC(=C(c2ccc(N)c(C)c2)c2ccc(N)c(C)c2)C=CC1=N` belongs 2% (inactive); to `CC1C(c2ccccc2)SC(=N)N1C` (stereo unspecified), 2% (inactive); to `C=CC(C)(C)N1C(=O)C(C(C)=O)=C(O)C1Cc1c[nH]c2ccccc12` (stereo unspecified), -3% (inactive).
Regarding `O=C1c2cccc3cccc(c23)C(=O)N1CCNCCN1C(=O)c2cccc3cccc(c23)C1=O`, the growth inhibition is 1% (inactive).
Still for that read-out and setting: the result for `COC(=O)C(Cc1c[nH]c2ccccc12)N1CN(C)c2ccccc2C1=O` (stereo unspecified) reads -9% (inactive).
Still for that read-out and setting: the result for `O=C(/N=N/C(=O)Oc1ccccc1)Oc1ccccc1` reads -26% (inactive); that for `COc1cc([C@@H]2c3cc4c(cc3[C@@H](NC(=O)NO)[C@H]3COC(=O)[C@H]23)OCO4)cc(OC)c1O`, -4% (inactive); that for `CC1(C)CC(=O)C(/C=N/c2nc(-c3ccc(Br)cc3)cs2)=C(O)C1`, 6% (inactive).
The same measure, in the same setting: to `CCOC(=O)/C(=C/c1cccc(Cl)c1)N(CC)CC` belongs 10% (inactive); to `O=S(=O)(NC1CCCC(c2ccccc2)C1)c1ccccc1` (stereo unspecified), 2% (inactive).
For `COc1ccc2nc3cccc([N+](=O)[O-])c3c(NCCCCCC(=O)O)c2c1`, the growth inhibition was 99% (active).
Same read-out and setting: the result for `CCO/C=C1\SC(=S)N(c2ccc(OCC)cc2)C1=O` reads -41% (inactive); that for `COC(=O)c1ccccc1N=NNc1cccc(SC)c1`, -21% (inactive).
Still for that read-out and setting: to `CC1=NN(C(=O)c2ccccc2O)C(=O)/C1=C/c1ccco1` belongs 15% (inactive); to `COc1ccccc1NC(=O)c1ccc(Cl)cc1`, -1% (inactive).
Same read-out and setting: to `CC(C)=CCC/C(C)=C/CN1C(=O)C=CC1=O` belongs 53% (inactive); to `O=C1CSC(c2ccccc2)N1c1ccc(-c2ccc(-n3c(-c4ccccc4)nc4ccccc4c3=O)cc2)cc1` (stereo unspecified), 7% (inactive); to `N#CC1OB(O)c2ccccc21` (stereo unspecified), 0% (inactive).
Turning to `Brc1ccc(B2Nc3ccccc3N2)cc1`, the growth inhibition is 24% (inactive).
In the case of `CCOP(=O)(OCC)/C(C#N)=C/c1cccc(Oc2ccccc2)c1`, the growth inhibition is -39% (inactive).

For the origin of these results see PubChem BioAssay (NCI).
